Activity calls are given as the source filed them.
What was measured:
[1] = binders of probe aFSTL3 on microarray, primary screen, stem cell growth factor project, biochemical, small-molecule microarray, fluorescence 635/667 (AID 1064); details: higher = more signal;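 further: measures binding of the biotinylated anti-FSTL3 antibody to printed compounds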
[2] = binders from COS7 lysate, DM2A8 probe, primary screen, torsin A project, cell lysate, small-molecule microarray, fluorescence 635/667 (AID 1065); details: higher = more signal, COS7 lysate expressing mutant human TOR1A
[3] = binders of probe aFGF2 on microarray, primary screen, stem cell growth factor project, biochemical, small-molecule microarray, fluorescence 635/667 (AID 1067); details: higher = more signal;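 further: measures binding of biotinylated aFGF2 protein to printed compounds on slides; z-score merges feature fluorescence and signal-to-noise across triplicate slides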
[4] = binders of probe aFGF10 on microarray, primary screen, stem cell growth factor project, biochemical, small-molecule microarray, fluorescence 635/667 (AID 1071); details: higher = more signal;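 further: score merges 667 nm spot intensity and signal to noise from triplicate slides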
[5] = biological target: Neurogenic locus notch homolog protein 2 (Homo sapiens) (UniProt Q04721); assay: Notch2 binders on small-molecule microarrays, primary screen, biochemical, small-molecule microarray, 635 nm fluorescence, stem cell growth factors (AID 1073); details: Notch2 binding, higher = more signal
[6] = biological target: Pro-neuregulin-1, membrane-bound isoform (Homo sapiens) (UniProt Q02297); assay: NRG1 binders on small-molecule microarrays, primary screen, psychiatric disease protein project, biochemical, small-molecule microarray, fluorescence 635/667 (AID 1075); details: NRG1 binding, 635 nm fluorescence, higher = more signal;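 further: score combines 667 nm spot fluorescence with signal to noise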
[7] = test system: Neuregulin-1 EGF-like domain; assay: binders of neuregulin-1 EGF-like domain, primary screen, biochemical, small-molecule microarray, 635 nm fluorescence (AID 1081); details: small-molecule microarray binding, higher = more signal;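 further: binding of the protein to compounds printed on small-molecule microarray slides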
[8] = FRG1 promoter luciferase signal modulators, primary screen, FRG1 inhibition for FSHD, cell-based, C2C12 myotubes, firefly/Renilla luciferase, luminescence (AID 1084); details: higher = more signal, called active from +8 up or from −8 down
[9] = binders of probe aFST on microarray, primary screen, stem cell growth factor project, biochemical, small-molecule microarray, fluorescence 635/667 (AID 1086); details: higher = more signal;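 further: score merges 667 nm fluorescence with signal-to-noise of each printed compound spot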
[10] = binders of probe aHhip on microarray, primary screen, stem cell growth factor project, biochemical, small-molecule microarray, fluorescence 635/667 (AID 1087); details: higher = more signal;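 further: score merges spot fluorescence at 667nm with spot signal to noise ratio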
[11] = test system: PRMT1 (protein arginine N-methyltransferase 1); assay: PRMT1 binders on small-molecule microarrays, primary screen, biochemical, small-molecule microarray, 635 nm fluorescence (AID 1088); details: small-molecule microarray binding, higher = more signal;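 further: binding of Prmt1 protein to compounds spotted on small-molecule microarray slides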
[12] = yeast growth modulation, basal conditions, primary screen, YJM789 clinical isolate, OD600, 24 h (AID 1089);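 further: growth of clinical yeast isolate S. cerevisiae YJM 789 seeded 1000 cells per well; test concentration not given here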; details: S. cerevisiae YJM789 growth, higher = more signal, called active from +8 up or from −8 down
[13] = fission yeast growth modulation, primary screen, strain 972, OD600, 24 h, no modulator (AID 1090);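 further: basal condition with compound alone and no growth modifier present; test concentration not given here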; details: S. pombe 972 growth, higher = more signal, called active from +8 up or from −8 down
[14] = S. cerevisiae growth modulation with rapamycin, primary screen, strain BY4716, OD600, 96 h (AID 1091); details: higher = more signal, called active from +8 up or from −8 down; further: test concentration not given here
[15] = biological target: Torsin-1A-interacting protein 2 (Homo sapiens) (UniProt Q8NFQ8); assay: LULL1 binders on small-molecule microarray, primary screen, cell lysate, human LULL1 lysate, 635/667 nm fluorescence (AID 1092); details: hLULL1 lysate binding, 635 nm fluorescence, higher = more signal;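 further: probe is lysate of COS7 cells overexpressing human LULL1; score merges per-feature 667 nm fluorescence with signal-to-noise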
[16] = E. coli growth modulation, two-sided OD650, primary screen, E. coli filamentation project, strain DRC41, 24 h (AID 1093); details: OD650, 24 h, higher = more signal, called active from +8 up or from −8 down;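 further: MC1000 strain lacking acrAB efflux and sulA so SOS filamentation is blocked; test concentration not given here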
[17] = small-molecule microarray binders of probe aLefty2, primary screen, biochemical, biotinylated probe, 635/667 nm fluorescence (AID 1094); details: higher = more signal;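 further: score merges spot fluorescence near 667 nm with spot signal-to-noise ratio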
[18] = test system: Noggin (protein binding on small-molecule microarray); assay: Noggin binders on small-molecule microarray, primary screen, biochemical, 635/667 nm fluorescence (AID 1095); details: 635 nm fluorescence, higher = more signal;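 further: score merges 667 nm feature fluorescence with signal to noise over triplicate slides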
[19] = biological target: Neurogenic locus notch homolog protein 3 (Homo sapiens) (UniProt Q9UM47); assay: NOTCH3 binders on small-molecule microarray, primary screen, biochemical, 635/667 nm fluorescence (AID 1096); details: NOTCH3 binding, 635 nm fluorescence, higher = more signal
[20] = small-molecule microarray binders of probe aEGFR, primary screen, biochemical, biotinylated probe, 635/667 nm fluorescence (AID 1097); details: higher = more signal;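 further: probe is a biotinylated anti-EGFR antibody binding compounds printed on slides; score combines fluorescence near 667 nm and signal to noise of each spot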

Chain of Torsin-1A-interacting protein 2 (Homo sapiens) (Q8NFQ8 whole entry, looked up): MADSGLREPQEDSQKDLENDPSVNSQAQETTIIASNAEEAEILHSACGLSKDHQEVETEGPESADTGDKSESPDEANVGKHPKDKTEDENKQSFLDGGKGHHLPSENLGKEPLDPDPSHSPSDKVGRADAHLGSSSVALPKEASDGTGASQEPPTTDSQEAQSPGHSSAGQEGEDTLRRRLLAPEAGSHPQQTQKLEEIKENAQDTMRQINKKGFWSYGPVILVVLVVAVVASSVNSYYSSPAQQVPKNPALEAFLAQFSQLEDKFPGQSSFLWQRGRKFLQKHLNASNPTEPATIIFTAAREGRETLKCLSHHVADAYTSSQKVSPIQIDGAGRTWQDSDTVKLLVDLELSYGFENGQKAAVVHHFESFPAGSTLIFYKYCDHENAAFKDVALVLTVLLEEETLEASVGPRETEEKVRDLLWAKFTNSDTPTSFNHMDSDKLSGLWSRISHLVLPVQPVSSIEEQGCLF
Chain of Neurogenic locus notch homolog protein 2 (Homo sapiens) (Q04721 whole entry, looked up, canonical isoform): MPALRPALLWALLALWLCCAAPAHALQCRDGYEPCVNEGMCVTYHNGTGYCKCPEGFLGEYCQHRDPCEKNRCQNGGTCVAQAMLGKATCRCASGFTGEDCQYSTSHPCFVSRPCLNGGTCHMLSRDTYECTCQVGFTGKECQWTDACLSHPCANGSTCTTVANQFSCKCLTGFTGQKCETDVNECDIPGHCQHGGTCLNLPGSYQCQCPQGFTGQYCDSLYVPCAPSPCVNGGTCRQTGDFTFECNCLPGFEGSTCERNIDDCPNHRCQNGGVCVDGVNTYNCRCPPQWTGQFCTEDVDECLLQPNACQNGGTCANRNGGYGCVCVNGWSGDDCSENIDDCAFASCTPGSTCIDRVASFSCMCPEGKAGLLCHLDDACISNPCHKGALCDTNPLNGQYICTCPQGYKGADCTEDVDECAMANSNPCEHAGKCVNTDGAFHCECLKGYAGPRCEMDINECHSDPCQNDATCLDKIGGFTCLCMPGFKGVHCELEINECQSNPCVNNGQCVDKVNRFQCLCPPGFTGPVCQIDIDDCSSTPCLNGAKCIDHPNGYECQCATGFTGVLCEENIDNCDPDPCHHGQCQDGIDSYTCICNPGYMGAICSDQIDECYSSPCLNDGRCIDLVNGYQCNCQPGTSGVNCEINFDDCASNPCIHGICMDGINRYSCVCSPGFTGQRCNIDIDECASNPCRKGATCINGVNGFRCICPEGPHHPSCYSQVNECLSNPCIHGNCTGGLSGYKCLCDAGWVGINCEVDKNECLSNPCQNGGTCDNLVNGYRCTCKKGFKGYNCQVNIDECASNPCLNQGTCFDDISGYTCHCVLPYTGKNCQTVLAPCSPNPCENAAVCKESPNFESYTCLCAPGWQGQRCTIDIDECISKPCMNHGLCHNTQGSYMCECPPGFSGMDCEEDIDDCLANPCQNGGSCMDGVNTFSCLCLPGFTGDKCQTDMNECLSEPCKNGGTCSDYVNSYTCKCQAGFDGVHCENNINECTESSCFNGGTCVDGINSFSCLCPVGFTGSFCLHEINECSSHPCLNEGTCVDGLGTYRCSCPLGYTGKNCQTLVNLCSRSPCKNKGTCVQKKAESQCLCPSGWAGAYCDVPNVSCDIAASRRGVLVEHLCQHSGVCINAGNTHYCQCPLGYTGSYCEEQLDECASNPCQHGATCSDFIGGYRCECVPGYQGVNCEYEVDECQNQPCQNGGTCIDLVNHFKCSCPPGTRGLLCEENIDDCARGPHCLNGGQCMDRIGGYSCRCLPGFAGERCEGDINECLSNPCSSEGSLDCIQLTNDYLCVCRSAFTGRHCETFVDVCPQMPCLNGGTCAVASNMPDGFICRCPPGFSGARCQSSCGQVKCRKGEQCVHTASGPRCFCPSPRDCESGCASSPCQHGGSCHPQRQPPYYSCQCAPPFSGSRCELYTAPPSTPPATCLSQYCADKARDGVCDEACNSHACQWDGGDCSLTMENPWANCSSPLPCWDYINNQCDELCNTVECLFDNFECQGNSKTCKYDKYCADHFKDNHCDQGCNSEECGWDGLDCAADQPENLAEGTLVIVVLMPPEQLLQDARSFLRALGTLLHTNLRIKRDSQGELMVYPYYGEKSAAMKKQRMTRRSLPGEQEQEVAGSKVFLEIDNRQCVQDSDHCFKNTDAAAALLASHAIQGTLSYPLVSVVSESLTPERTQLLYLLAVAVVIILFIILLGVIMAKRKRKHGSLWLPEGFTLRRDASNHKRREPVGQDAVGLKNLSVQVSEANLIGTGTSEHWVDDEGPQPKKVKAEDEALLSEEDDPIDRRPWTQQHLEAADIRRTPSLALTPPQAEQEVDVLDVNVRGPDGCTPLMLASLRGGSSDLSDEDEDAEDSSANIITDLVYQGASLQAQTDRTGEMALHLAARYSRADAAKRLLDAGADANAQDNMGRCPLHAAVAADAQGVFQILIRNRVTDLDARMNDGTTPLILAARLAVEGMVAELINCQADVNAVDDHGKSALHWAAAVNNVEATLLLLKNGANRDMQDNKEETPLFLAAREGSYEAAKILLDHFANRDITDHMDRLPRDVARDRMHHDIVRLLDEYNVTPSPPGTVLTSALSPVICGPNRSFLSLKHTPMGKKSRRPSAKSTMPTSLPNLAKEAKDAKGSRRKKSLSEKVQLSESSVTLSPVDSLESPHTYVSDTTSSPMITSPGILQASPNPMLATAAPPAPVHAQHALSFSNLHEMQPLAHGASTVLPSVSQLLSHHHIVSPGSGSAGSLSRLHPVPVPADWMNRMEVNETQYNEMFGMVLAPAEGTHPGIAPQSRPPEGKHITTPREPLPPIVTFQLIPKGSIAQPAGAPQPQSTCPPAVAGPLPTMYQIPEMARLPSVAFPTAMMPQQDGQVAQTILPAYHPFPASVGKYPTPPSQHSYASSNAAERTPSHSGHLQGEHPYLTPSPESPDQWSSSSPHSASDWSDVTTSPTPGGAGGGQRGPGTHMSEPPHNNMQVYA
Chain of Pro-neuregulin-1, membrane-bound isoform (Homo sapiens) (Q02297 whole entry, looked up, the tested form may be a part, canonical isoform): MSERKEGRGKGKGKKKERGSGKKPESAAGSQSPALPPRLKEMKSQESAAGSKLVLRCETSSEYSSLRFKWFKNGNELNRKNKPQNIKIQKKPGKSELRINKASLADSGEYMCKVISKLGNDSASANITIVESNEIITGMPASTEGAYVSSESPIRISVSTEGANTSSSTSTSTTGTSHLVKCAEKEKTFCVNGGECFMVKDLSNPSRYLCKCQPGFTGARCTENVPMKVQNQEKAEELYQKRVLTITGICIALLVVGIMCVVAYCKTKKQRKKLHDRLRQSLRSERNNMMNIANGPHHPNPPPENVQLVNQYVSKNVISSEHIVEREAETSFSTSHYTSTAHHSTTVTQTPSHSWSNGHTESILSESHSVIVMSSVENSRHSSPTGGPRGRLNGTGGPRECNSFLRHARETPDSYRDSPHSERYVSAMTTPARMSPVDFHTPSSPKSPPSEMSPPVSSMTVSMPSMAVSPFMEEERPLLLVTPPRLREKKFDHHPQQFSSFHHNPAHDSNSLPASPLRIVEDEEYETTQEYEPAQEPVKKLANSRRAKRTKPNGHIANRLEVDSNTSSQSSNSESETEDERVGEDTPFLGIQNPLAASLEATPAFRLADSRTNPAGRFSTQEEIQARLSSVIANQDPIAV

| Structure (SMILES) | composite z-score [1] | composite z-score [2] | composite z-score [3] | composite z-score [4] | composite z-score [5] | composite z-score [6] | composite z-score [7] | z-score [8] | composite z-score [9] | composite z-score [10] | composite z-score [11] | z-score [12] | z-score [13] | z-score [14] | composite z-score [15] | z-score [16] | composite z-score [17] | composite z-score [18] | composite z-score [19] | composite z-score [20] |
| --- | --- | --- | --- | --- | --- | --- | --- | --- | --- | --- | --- | --- | --- | --- | --- | --- | --- | --- | --- | --- |
| C[C@@H]1ON(c2ccc(C(=O)OC(C)(C)C)cc2)[C@H](c2ccc(Br)cc2)[C@H]1C(=O)N1C(=O)OC[C@H]1Cc1ccccc1 | -0.312 | 0.155 | 0.0333 | 0.552 | 1.52 | 1.05 | 1.11 | 0.002 (inactive) | 0.492 | -0.0618 | 1.53 | 0.689 (inactive) | 0.716 (inactive) | 0.71 (inactive) | 2.22 | 0.425 (inactive) | 0.149 | 0.633 | 1.08 | 0.0338 |
| Cc1ccc(S[C@]2(C(=O)NCCN3CCOCC3)CC(=O)N(Cc3ccccc3C(F)(F)F)[C@@H]2c2ccc(CO)cc2I)cc1 | 0.273 | -0.245 | -0.0876 | -0.36 | -0.103 | 2.09 | 1.23 | -0.883 (inactive) | -0.295 | -0.236 | 0.783 | -1.57 (inactive) | -4.24 (inactive) | 0.176 (inactive) | 1.2 | -0.28 (inactive) | -0.145 | -0.586 | -0.689 | -0.233 |
| COc1ccc([Si](C)(C)[C@H]2[C@H](CCn3cc([C@H](O)c4ccccc4)nn3)O[C@@]3(C(=O)N(Cc4cccc(N5C(=O)c6cccc7cccc5c67)c4)c4ccccc43)[C@@H]2C)cc1 | 0.582 | -0.17 | -0.158 | -1.11 | -1.65 | 0.84 | 0.251 | -0.704 (inactive) | -0.295 | -0.0994 | 0.492 | -0.844 (inactive) | 0.723 (inactive) | 0.635 (inactive) | 1.28 | -0.666 (inactive) | -0.134 | -1.17 | -0.871 | -0.21 |
| COCCOC(=O)N1C(=O)[C@@]2(c3cc(C#Cc4ccc(OC)cc4)ccc31)[C@H](C(=O)N1CCCCCCC1)[C@H]1C(=O)O[C@H](c3ccccc3)[C@H](c3ccccc3)N1[C@@H]2c1ccc(O)cc1 | 2.75 | 0.294 | 0.125 | 0.479 | 0.565 | 0.114 | 1.13 | 1.09 (inactive) | 2.06 | 0.615 | 1.47 | -0.194 (inactive) | 0.318 (inactive) | 2.3 (inactive) | 1.79 | 0.551 (inactive) | 0.834 | 0.674 | 0.709 | 0.0577 |
| [N-]=[N+]=Nc1ccccc1C[C@@]1(C(=O)O)N=C(c2ccc(OCCCO)cc2)O[C@@H]1c1ccccc1 | 0.0693 | -0.518 | 0.0248 | 0.303 | 1.35 | 1.75 | 1.24 | 0.835 (inactive) | 0.827 | -0.0765 | 0.616 | -0.0525 (inactive) | -0.85 (inactive) | -1.45 (inactive) | 3.43 | -0.0393 (inactive) | 0.0917 | -0.272 | 0.697 | -0.0952 |
| CCOC(=O)C1=CC[C@@H](c2cc(Cl)ccc2Cl)N(S(=O)(=O)c2ccc(C)cc2)[C@H]1c1ccc(OC)cc1 | 0.522 | 0.0025 | 0.259 | 0.582 | 0.147 | -0.362 | 0.13 | -1.69 (inactive) | 0.623 | 0.082 | -0.393 | 1.31 (inactive) | 2.17 (inactive) | 1.43 (inactive) | 0.506 | -0.0891 (inactive) | 0.754 | -0.546 | -0.329 | 0.379 |
| C=CCN1C(=O)[C@@]2(O[C@@H](CCn3cc([C@H](O)c4ccccc4)nn3)[C@H]([Si](C)(C)c3ccc(OC)cc3)[C@H]2C)c2ccccc21 | -0.0119 | 0.395 | -0.036 | 0.386 | 0.501 | 1.31 | 1.01 | -1.45 (inactive) | 0.728 | -0.289 | 1.55 | -0.78 (inactive) | -0.0638 (inactive) | 0.307 (inactive) | 1.02 | 1.1 (inactive) | -0.0507 | 0.442 | 1.16 | -0.094 |
| COc1ccc(CCNC(=O)[C@@]2(Sc3ccc(C)cc3)CC(=O)N(Cc3cc(C(F)(F)F)cc(C(F)(F)F)c3)[C@@H]2c2ccc(CO)cc2I)cc1 | 0.332 | -0.671 | -0.0894 | -0.0189 | -0.632 | 0.899 | 1.07 | 0.214 (inactive) | 0.582 | -0.271 | 1.46 | -2.62 (inactive) | -3.09 (inactive) | 2.1 (inactive) | 1.94 | 0.152 (inactive) | -0.0208 | -0.299 | -0.0768 | -0.24 |
| COCCOC(=O)N1C(=O)[C@@]2(c3cc(C#Cc4ccc(OC)cc4)ccc31)[C@H](C(=O)N1CCN(c3ncccn3)CC1)[C@H]1C(=O)O[C@H](c3ccccc3)[C@H](c3ccccc3)N1[C@@H]2c1ccccc1OCCO | -0.0234 | 0.0841 | -0.124 | 0.475 | 0.711 | 0.0925 | 1.02 | -0.425 (inactive) | 0.0402 | -0.0994 | 1.45 | 3.33 (inactive) | 2.27 (inactive) | 7.9 (inactive) | 2.17 | -0.332 (inactive) | -0.0917 | 0.735 | 0.605 | -0.0382 |

Reference: PubChem BioAssay
